Source: PubChem BioAssay (several laboratories)
Compounds with a hit are over-represented: about 2.2% of the library has one in this group of screens.
LYP inh 2 – blocks human PTPN22 phosphatase activity. Q9Y2R2. recombinant LYP catalytic domain, DiFMUP fluorescence. inhibition, % at 2 µM. hit rate 0.21% among 96,000. AID 640;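 active = inhibition at 2 µM at or above a set limit, the screen mean plus 3 SD, cut at about 24% in these data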
LYP act – activators of human LYP (PTPN22) phosphatase; Q9Y2R2; recombinant LYP, DiFMUP fluorescence; 0 = plate median, 100 = signal doubled; activation, % at 2 µM; hit rate 0.11% among 96,000; AID 697;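 active = activation at 2 µM above a set limit, the mean plus 5 SD, cut at about 37% in these data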
MRP1 act – MRP-1 activation | H69AR cells + doxorubicin, viability rescue, CellTiter-Glo | viability increase, % at 10 µM | hit rate 0.61% among 140,000;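 active = viability gain under doxorubicin at or above a set limit, the compound median plus 3 SD, cut at about 4.7% in these data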;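 note: MRP-1 overexpressing cells given doxorubicin 25 µM after compound pretreatment; 18-22 h compound pretreatment then 72 h with doxorubicin before readout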
PLAP activator – activators of human placental alkaline phosphatase | activation fold at 20 µM | purified PLAP enzyme, luminescent substrate read-out; active compounds read high | hit rate 1.2% among 96,000 | P05187; in the data active = activation fold above about 2
MRP reversal – compounds reversing MRP-mediated drug resistance | H69AR cells + 2 uM doxorubicin, CellTiter-Glo, 72 h | differential viability (reversal), % at 10 µM | hit rate 0.04% among 85,000 | AID 602;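 active = viability drop by adding the cancer drug above about 55%, with treated viability meeting a 40% cutoff, limit read from the data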;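 note: larger differential means the compound sensitizes cells more to doxorubicin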
FAK inh – blocks human focal adhesion kinase activity; inhibition, %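 (tested at 7 µM)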; Q05397; biochemical FAK kinase activity assay; hit rate 0.84% among 97,000; AID 727; in the data active = inhibition above about 19%
Target sequence (Q05397 whole entry, looked up): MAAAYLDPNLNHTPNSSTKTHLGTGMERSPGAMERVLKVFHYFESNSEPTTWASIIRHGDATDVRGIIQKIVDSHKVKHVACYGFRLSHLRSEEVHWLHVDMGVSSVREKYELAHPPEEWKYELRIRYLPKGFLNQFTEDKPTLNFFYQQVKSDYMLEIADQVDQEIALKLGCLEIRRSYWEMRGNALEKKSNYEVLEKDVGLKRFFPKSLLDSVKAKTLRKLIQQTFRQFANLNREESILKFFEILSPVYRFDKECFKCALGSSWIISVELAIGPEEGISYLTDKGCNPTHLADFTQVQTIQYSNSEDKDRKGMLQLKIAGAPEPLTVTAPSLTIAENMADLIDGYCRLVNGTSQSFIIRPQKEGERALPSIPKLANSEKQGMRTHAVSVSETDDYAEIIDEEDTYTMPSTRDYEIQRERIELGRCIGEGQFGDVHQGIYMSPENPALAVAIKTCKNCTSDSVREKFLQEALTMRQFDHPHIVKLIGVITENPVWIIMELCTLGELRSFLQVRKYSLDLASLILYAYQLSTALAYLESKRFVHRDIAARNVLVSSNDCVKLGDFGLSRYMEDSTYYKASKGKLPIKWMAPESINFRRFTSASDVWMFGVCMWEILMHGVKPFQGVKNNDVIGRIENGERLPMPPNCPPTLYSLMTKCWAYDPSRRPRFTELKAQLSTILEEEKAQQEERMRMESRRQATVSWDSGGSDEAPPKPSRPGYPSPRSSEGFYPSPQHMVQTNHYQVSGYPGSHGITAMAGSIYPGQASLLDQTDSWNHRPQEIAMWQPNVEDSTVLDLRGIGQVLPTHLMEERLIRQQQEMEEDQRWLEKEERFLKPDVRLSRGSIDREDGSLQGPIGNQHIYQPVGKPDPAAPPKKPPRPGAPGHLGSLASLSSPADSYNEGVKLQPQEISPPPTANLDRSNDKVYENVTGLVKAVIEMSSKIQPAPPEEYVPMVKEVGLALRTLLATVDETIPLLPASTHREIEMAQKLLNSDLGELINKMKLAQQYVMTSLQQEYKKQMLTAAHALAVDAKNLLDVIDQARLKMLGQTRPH
A number is an active result; - = inactive; . = not tested or not shown.

SMILES	LYP inh 2	LYP act	MRP1 act	PLAP activator	MRP reversal	FAK inh
CCCn1c(C)cc(/C=C(\C#N)C(=O)OCC(=O)NC(=O)NCC)c1C	-	-	-	-	-	-
CCOC(=O)C1=C(N)Oc2c(c(=O)[nH]c3ccccc23)C1c1ccccc1 (stereo not given)	-	-	-	-	-	-
O=C(CC1SC(=O)N(Cc2ccc(Cl)cc2)C1=O)Nc1nccs1 (stereo not given)	.	.	12.2	.	.	.
CSCC[C@H](NC(=O)OC(C)(C)C)C(=O)N/N=C/c1c(C)[nH]c(=O)[nH]c1=O	-	-	-	2.2	.	-
c1ccc(OCCSc2ncnc3nc[nH]c23)cc1	-	-	.	.	-	-
O=c1/c(=C/c2ccco2)sc2nc(-c3ccccc3Br)nn12	.	.	-	2.2	-	.
c1ccc2c(-c3nc(C4CCCCC4)no3)cc(-c3ccncc3)nc2c1	-	-	7.6	-	-	-
CCOC(=O)CC1Sc2ccccc2NC1=O (stereo not given)	-	-	-	-	-	-
O=C(Nc1ccn(Cc2ccccc2F)n1)c1ccc(COc2cc(Cl)ccc2Cl)o1	-	-	7.0	-	.	-
CCC(C)(C)NC(=O)CN(C(=O)CNS(=O)(=O)c1ccc(C)cc1)c1ccc2c(c1)OCCO2	-	-	-	2	-	-
Cc1cccc(Cc2cnc(NC(=O)CN3C(=O)/C(=C/c4ccccc4)SC3=S)s2)c1	-	-	5.6	-	.	-
CSc1nc(-c2ccccc2)nc2[nH]ccc(=O)c12	-	-	.	.	-	22.1
Cc1ccc(-c2nc3cnccn3c2Nc2c(C)cccc2C)o1	-	-	-	-	-	-
O=C(c1ccc(Cl)cc1)c1cn[nH]c1-c1ccccc1O	-	-	-	.	-	-
O=c1c2c3c(sc2n2cnnc2n1Cc1ccccc1)CN(Cc1ccccc1)CC3	-	-	.	-	64.4	-
COc1cc(C(=O)Nc2cc(-c3ccccc3)[nH]n2)cc(OC)c1OC	.	.	-	2.3	-	.
Cc1ccc(Cn2ccc(NC(=O)c3noc4c3CCCCC4)n2)cc1	.	.	4.7	-	-	.
Cc1ccc2oc(Nc3nc(C)cc(C)n3)nc2c1	-	-	-	2.8	-	-
CC(C)Nc1cc(N2CCCC2)ccc1[N+](=O)[O-]	-	-	-	-	.	-
O=C(Nc1cccc(Cl)c1)Nc1cccc(Cl)c1	-	-	-	.	-	-
COC(=O)c1cc(OC)c(OC)cc1NC(=O)c1ccc(C)o1	-	-	-	2.2	-	-
Cc1ccc(C2CC2c2n[nH]c(=S)n2-c2ccc(C)cc2)cc1 (stereo not given)	-	-	-	2.1	.	-
COc1ccc(S(=O)(=O)N(C)CC(=O)N2CCN(Cc3ccccc3)CC2)cc1C	-	-	-	2	-	-
COc1ccc(NS(=O)(=O)c2ccc3oc(SC4CCOC4=O)nc3c2)cc1 (stereo not given)	-	-	7.4	-	-	-
CC(C)CCOc1ncnc2c1sc1nc3c(cc12)CSC(C)(C)C3	-	-	6.3	.	-	-
SMILES	LYP inh 2	LYP act	MRP1 act	PLAP activator	MRP reversal	FAK inh
Cc1cc(C)nc(NC2=NCC(=O)N2c2cccc(Cl)c2)n1	-	-	-	2.1	-	-
CC(=O)N1CCN=C1SCc1ccc(Cl)cc1	.	.	6.4	-	-	.
CC(=O)N1CCN=C1SCc1ccc(C)cc1	.	.	5.6	-	-	.
Cc1cc(C)cc(NC(=O)C2CCCN2/C=C/C(=O)C(F)(F)F)c1 (stereo not given)	.	.	-	.	.	.
CCC(C)(C)NC(=O)/C=C/c1cnc2ccccc2n1	.	.	-	.	.	.
Cc1nn(CCc2n[nH]c(=S)n2-c2cccc(Cl)c2)c(C)c1[N+](=O)[O-]	-	-	-	2.2	.	-
CC1(C)Oc2ccc3ccc(=O)oc3c2-c2cnoc21	.	.	-	-	-	.
O=C(Nc1ccc2c(c1)OCO2)C1CCN(Cc2cnn(-c3ccccc3)c2-n2cccc2)CC1	-	-	-	2.9	-	-
COc1ccc(OCCSc2ncnc3nc[nH]c23)cc1	-	-	-	2	-	-
O=C1c2[nH]nc(-c3ccccc3O)c2C(c2cccc(O)c2)N1Cc1ccco1 (stereo not given)	-	-	-	2.2	-	-
O=C(c1ccc(F)cc1)c1cn[nH]c1-c1ccccc1O	-	-	-	2.5	-	-
CCCCCCCCCCSc1n[nH]c(NC(C)=O)n1	-	-	-	2.9	-	-
CC1Cc2ccccc2N1C(=O)c1nn(C)cc1Br (stereo not given)	.	.	-	.	.	.
COc1cccc(Nc2nc3ccccc3nc2-n2nc(C)cc2C)c1	-	-	5.6	-	-	-
COc1ccc(C(=O)Nc2nnc(-c3ccco3)s2)cc1	-	-	-	-	-	-
Cc1ccc(NC2=NCC(=O)N2c2ccc3c(c2)OCCO3)c(C)c1	-	-	-	.	-	-
Cc1nnc(SC(C)C(=O)Nc2ccc3c(c2)OCCO3)s1 (stereo not given)	-	-	-	-	-	-
CCCCNc1ccccc1C(=O)OCC(=O)Nc1ccc(S(N)(=O)=O)cc1	-	-	-	2.1	.	-
O=C(CSCc1ccc(Cl)cc1)c1ccco1	.	.	-	-	-	.
CCCCN1C(=O)NC2NC(=O)NC21 (stereo not given)	-	-	-	.	-	-
CCn1cc(Br)c(C(=O)NC(=S)Nc2ccc(C(=O)OC)cc2)n1	.	.	-	.	.	.
COc1ccc(CNC(=O)CSc2ccc(Br)cc2)cc1OC	.	.	-	.	.	.
Nc1ccccc1C(=O)NNc1ncc(C(F)(F)F)cc1Cl	-	-	-	2	.	-
C=CCNC(=S)NNC(=O)c1csc(C)c1CC	-	-	-	2.1	.	-
COCCn1c(Cc2ccccc2)nnc1SCc1nc2ccccc2c(=O)[nH]1	28	-	-	-	.	-
SMILES	LYP inh 2	LYP act	MRP1 act	PLAP activator	MRP reversal	FAK inh
O=c1[nH]c(CSc2nc(-c3ccc(F)cc3)cs2)nc2ccccc12	.	.	-	.	.	.
COC(=O)C1=CNC=C(C(=O)OC)C1c1ccc(C(=O)OC)cc1	.	.	-	2	-	.
O=C(O)CC(NC(=O)C1c2ccccc2Oc2ccccc21)c1ccc(Cl)cc1 (stereo not given)	.	.	-	.	.	.
CCCCOC(=O)c1ccc(NC(=O)COC(=O)CSc2nc(C)cc(C)n2)cc1	.	.	-	.	.	.
Clc1ccc2[nH]c3c(NCCCN4CCOCC4)ncnc3c2c1	-	-	-	-	-	-
Cc1ccc(N(C)S(=O)(=O)c2cccc(C(=O)Oc3ccc4c(C)cc(=O)oc4c3)c2)cc1	.	.	4.8	.	.	.
